# Measured values published in PubChem BioAssay (NCATS).
# “And” between values parts separate entries of the source, which are not always exact repeats. Equal entries are not always repeated. Records with an inconclusive call do not appear. A call without a number means that no potency is given here. The source holds several records for some structures; these can differ, active in one and inactive in another. The source made the active and inactive calls. The call rests on the fitted dose curve; in most records, active means well fitted curve in the direction sought with a large enough effect; inconclusive means small, poorly fitted or top-dose-only effect, or another doubt; inactive means no such curve, though single readings can be large; an effect the other way counts as inactive or inconclusive. Square brackets hold non-standard residues; d marks the D form. Peptide text beside a SMILES is read from it. * marks the point of attachment. Nva = CCC[C@H](N)C(=O)O; Cbz = O=C(OCc1ccccc1)*
# Experiments:
# [1] = Viability qHTS for spleen associated tyrosine kinase inhibitor (SYKi) naive MV4-11 cells (AID 1963823); further: nearly all actives have a fitted effect of over 40% in size
# In short: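 qHTS, SYK inhibitor-naive MV4-11; 500 cells/well; 72 hr compound exposure, 37 C; CellTiter-Glo added, 10 min RT; luminescence read.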
# [2] = Viability qHTS for spleen associated tyrosine kinase inhibitor (SYKi) drug resistant MV4-11 cells (AID 1963824); further: nearly all actives have a fitted effect of over 35% in size
# In short: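 SYK-inhibitor-resistant MV4-11 AML cells were seeded at 500 per well onto compound and cultured 72 hours (37 °C, 5% CO2). CellTiter-Glo was then added, and after 10 min at room temperature, luminescence gave viability.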
# [3] = Quantitative highthroughput screen to assess conditional lethalithy of NOMO1 cells grown in RPMI1640 with untreated serum (RPMI+s) (AID 1963876); further: nearly all actives have a fitted effect of over 35% in size
# In short: (§1)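 Each medium arm—HPLM with 10% dialyzed FBS, or RPMI1640 with 5 mM glucose and 10% untreated or dialyzed FBS—was screened against an 11-point, 3-fold compound titration for 48 h at 37 °C, with CellTiter-Glo luminescence as endpoint.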
# [4] = Quantitative highthroughput screen to assess conditional lethalithy of NOMO1 cells grown in RPMI1640 with dialyzed fetal bovine serum (RPMI+ds) (AID 1963877); further: nearly all actives have a fitted effect of over 30% in size; on Viability: series mostly up to about 46 µM
# In short: as §1
# [5] = Quantitative highthroughput screen to assess conditional lethalithy of NOMO1 cells grown in Human Plasma-Like Medium with dialyzed fetal bovine serum (HPLM+ds) (AID 1963878); further: nearly all actives have a fitted effect of over 35% in size
# In short: as §1
# [6] = Quantitative highthroughput screen to assess conditional lethalithy of P12 Ichikawa cells grown in Human Plasma-Like Medium with dialyzed fetal bovine serum (HPLM+ds) (AID 1963879); details: Potency: viability; further: nearly all actives have a fitted effect of over 35% in size; on Viability: series mostly up to about 46 µM
# In short: as §1
# [7] = Quantitative highthroughput screen to assess conditional lethalithy of P12 Ichikawa cells grown in RPMI1640 with dialyzed fetal bovine serum (RPMI+ds) (AID 1963880); details: Potency: P12-Ichikawa viability; further: nearly all actives have a fitted effect of over 35% in size
# In short: as §1
# [8] = Quantitative highthroughput screen to assess conditional lethalithy of P12 Ichikawa cells grown in RPMI1640 with untreated serum (RPMI+s) (AID 1963881); details: Potency: viability; further: nearly all actives have a fitted effect of over 35% in size; on Viability: series mostly up to about 46 µM
# In short: as §1
# [9] = Quantitative highthroughput screen to assess conditional lethalithy of SEM cells grown in Human Plasma-Like Medium with dialyzed fetal bovine serum (HPLM+ds) (AID 1963882); further: nearly all actives have a fitted effect of over 35% in size; on Viability: series mostly up to about 46 µM
# In short: as §1
# [10] = Quantitative highthroughput screen to assess conditional lethalithy of SEM cells grown in RPMI1640 with unreated serum (RPMI+s) (AID 1963883); further: nearly all actives have a fitted effect of over 35% in size
# In short: as §1
# [11] = Quantitative highthroughput screen to assess conditional lethalithy of SEM cells grown in RPMI1640 with dialyzed fetal bovine serum (RPMI+ds) (AID 1963884); further: nearly all actives have a fitted effect of over 35% in size; on Viability: series mostly up to about 46 µM
# In short: as §1
# [12] = Cellular viability qHTS for adrenocortical cancer (ACC) cell line SW-13 (AID 1963989); details: SW-13 ACC cells viability, CellTiter-Glo, 48 h; activity (max response): stronger effect = lower value; further: nearly all actives have a fitted effect of over 65% in size;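 on activity (max response): cells grown in serum-free medium with ITS supplement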
# In short: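 Luminescent ATP read-out (CellTiter-Glo, 20 min at room temperature) measured metabolically competent SW-13 cells after 48 h compound treatment. Final concentrations spanned up to 46 uM; bortezomib served as positive control.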
# [13] = Cellular viability qHTS for adrenocortical cancer (ACC) cell line NCI-H295R (AID 1963990); further: nearly all actives have a fitted effect of over 60% in size
# In short: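 IC50 and maximal efficacy derive from four-parameter logistic modelling of titration curves, with reads scaled between DMSO-only wells (0%) and doxorubicin hydrochloride (100% inhibition). Compounds spanned up to 46 uM over 48 h.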
# Potency means the concentration at half of the fitted maximal effect.
SMILES,Potency [1],Potency [2],Potency [3],Potency [4],Potency [5],Potency [6],Potency [7],Potency [8],Potency [9],Potency [10],Potency [11],Potency [12],Potency [13],activity (max response) [12]
CCC[C@@H](C=O)NC(=O)[C@H](CC(C)C)NC(=O)[C@H](CC(C)C)NC(=O)OCc1ccccc1 (Cbz-Leu-Leu-[Nva]-aldehyde),0.742 µM (active),0.934 µM (active),1.32 µM (active),2.64 µM (active),1.87 µM (active),3.32 µM (active),3.32 µM (active),2.64 µM (active),2.35 µM (active),0.526 µM (active),1.48 µM (active),2 µM (active),1.58 µM (active),
CN(C)c1nc(Cc2ccc(NC(=O)c3ccc(C(F)(F)F)cc3)cc2)nc(N(C)C)c1CC(=O)O,inactive,inactive,inactive,inactive,inactive,inactive,inactive,inactive,inactive,inactive,inactive,,,
CC(=O)OC1C[C@]2(C)C(O)CC(C)=C[C@H](OC(=O)c3ccc(O)cc3)C2[C@]1(O)C(C)C (some centres undefined),inactive,6.32 µM (active),,,,,,,,,,,,
COc1ccc2c(Oc3ccc(NC(=O)c4c(C)n(CC(C)(C)O)n(-c5ccccc5)c4=O)cc3F)ccnc2c1,0.0934 µM (active),0.148 µM (active),inactive,18.7 µM (active),inactive,inactive,inactive,inactive,,,,,,
C/C=C/C1=CC2=C(CO1)C(=O)C(C)(O)C(OC(=O)c1c(C)cc(OC)cc1O)C2 (centres undefined),6.4 µM (active),4.04 µM (active),,,,,,,,,,,,
C=C1CC[C@@H](O)[C@]2(C)C[C@H]3OC(=O)C(=C)[C@H]3CC12 (some centres undefined),14.6 µM (active),6.51 µM (active),,,,,,,,,,,,
COc1ccccc1OCCNCC(O)COc1cccc2[nH]c3ccccc3c12 (centres undefined),13.3 µM (active),11.9 µM (active),inactive,inactive,inactive,inactive,inactive,inactive,inactive,inactive,inactive,,,
CCCc1cc(C)[nH]c(=O)c1CNC(=O)c1cc(-c2ccnc(N3CCN(C)CC3)c2)cc2c1cnn2C(C)C,14.8 µM (active),11.8 µM (active),,,,,,,,,,,,
COc1cc2ncnc(Nc3cc(Br)c(O)c(Br)c3)c2cc1OC,11.8 µM (active) and 11.6 µM (active),13.2 µM (active) and 9.2 µM (active),inactive,inactive,inactive,inactive,inactive,inactive,inactive,inactive,,,,
COc1ccc(Cn2ccc3ccc(C(=O)NO)cc32)cc1,14.8 µM (active),20.6 µM (active) and 18.6 µM (active),inactive,,,,,,,,,,,
CC(NC(=O)CC(=O)O)c1nc2ccccc2c(=O)[nH]1 (centres undefined),inactive,inactive,,,,,,,,,,,,
c1cc(OCCN2CCCCC2)cc(-c2n[nH]c3ccc(-c4ncn[nH]4)cc23)c1,0.651 µM (active),1.16 µM (active),inactive,inactive,inactive,inactive,inactive,inactive,,,,,,
C=C1C(=O)OC(CCCCCCCC)C1C(=O)O (centres undefined),inactive,inactive,inactive,inactive,inactive,inactive,inactive,inactive,inactive,inactive,inactive,,,-7.15% (inactive)
COc1ccc2[nH]cc(CCNC(C)=O)c2c1,inactive,inactive,inactive,inactive,inactive,inactive,inactive,inactive,inactive,inactive,inactive,,,-5.05% (inactive) and -7.41% (inactive)
CC(=O)OCC(Cc1ccccc1)NC(=O)C(Cc1ccccc1)NC(=O)c1ccccc1 (centres undefined),inactive,inactive,,,,,,,,,,,,
Cc1cc(C)nc(SCC(=O)Nc2ncc(Cc3cccc4ccccc34)s2)n1,7.31 µM (active),10.3 µM (active),,,,,,,,,,,,
O=C(C[C@@H]1C(C(=O)O)=CO[C@@H](O[C@@H]2O[C@H](CO)[C@@H](O)[C@H](O)[C@H]2O)/C1=C\CO)OCCc1ccc(O)cc1,inactive,inactive,,,,,,,,,,,,

SMILES,Potency [1],Potency [2],Potency [3],Potency [4],Potency [5],Potency [6],Potency [7],Potency [8],Potency [9],Potency [10],Potency [11],Potency [12],Potency [13],activity (max response) [12]
COCCOC(=O)C1=C(C)NC2=C(C(=O)CC(c3ccccc3OC)C2)C1c1cccc(O)c1 (centres undefined),2.95 µM (active) and 4.11 µM (active),2.35 µM (active) and 5.8 µM (active),inactive,inactive,,,,,,,,,,
CCC(=O)N1CCN(c2ccc(-n3c(=O)ccc4cnc5ccc(-c6cnc7ccccc7c6)cc5c43)cc2C(F)(F)F)CC1,42.2 nM (active) and 36.2 nM (active),59.6 nM (active) and 102 nM (active),0.132 µM (active),,,,,,,,,,,
C[C@](N)(Cc1ccc(O)c(O)c1)C(=O)O,inactive,inactive and 16.6 µM (active),inactive,inactive,inactive,inactive,inactive,inactive,26.4 µM (active),23.5 µM (active),23.5 µM (active),,,12% (inactive) and -6.33% (inactive)
C=C(C)C1CCC2(C(=O)O)CCC3(C(=O)O)C(CCC4C5(C)CCC(O)C(C)(C(=O)O)C5CCC43C)C12 (centres undefined),inactive,inactive,,,,,,,,,,,,
CCCOc1ccc(C(=O)OCCN(CC)CC)cc1N,inactive,inactive,inactive,inactive,inactive,inactive,inactive,inactive,inactive,inactive,inactive,,inactive,-2.3% (inactive) and -19.7% (inactive)
NC(=O)NO,inactive,inactive,4.69 µM (active),4.18 µM (active),2.96 µM (active),9.35 µM (active),9.35 µM (active),16.6 µM (active),3.72 µM (active),4.18 µM (active),4.18 µM (active),,inactive,10.6% (inactive) and 4% (inactive)
O=S(=O)(O)CCSSCCS(=O)(=O)O,inactive,inactive,inactive,inactive,inactive,inactive,inactive,inactive,inactive,inactive,inactive,,inactive,0.678% (inactive)
CC(C)(C)C(=O)Oc1ccc2c(c1)nc(NC(=O)c1cccc([N+](=O)[O-])c1)n2CCCO,4.68 µM (active),9.34 µM (active),inactive,inactive,inactive,inactive,inactive,inactive,inactive,inactive,inactive,,inactive,-24.3% (inactive)
O=C(c1ccc(Nc2nccc(-c3cc4ccccc4s3)n2)cc1)N1CCC(N2CCCC2)CC1,920 nM (active) and 468 nM (active),1.64 µM (active) and 731 nM (active),26.4 µM (active),26.4 µM (active),13.2 µM (active),18.7 µM (active),16.6 µM (active),23.5 µM (active),7.43 µM (active),9.35 µM (active),9.35 µM (active),6.31 µM (active),5.62 µM (active),
CC(C)(OCc1nn(Cc2ccccc2)c2ccccc12)C(=O)O,inactive,inactive,inactive,inactive,inactive,inactive,inactive,inactive,inactive,inactive,inactive,,inactive,3.54% (inactive)
O=C(O)C1CCCN(CCC=C(c2ccccc2)c2ccccc2)C1 (centres undefined),inactive,inactive,inactive,inactive,inactive,inactive,inactive,inactive,inactive,inactive,inactive,,inactive,-5.26% (inactive)
CC(C)[C@H](N)C(=O)OCCOCn1cnc2c(=O)[nH]c(N)nc21,5.9 µM (active),inactive,inactive,inactive,inactive,inactive,inactive,inactive,inactive,inactive,inactive,,inactive,-3.62% (inactive) and -11.6% (inactive)
CCN(CC)CCNC(=O)c1ccc2nc(-c3ccccc3)c(-c3ccc(CN4CCC(n5c(=O)[nH]c6ccccc65)CC4)cc3)nc2c1,2.06 µM (active) and 3.32 µM (active),2.59 µM (active) and 3.32 µM (active),8.33 µM (active),11.8 µM (active),2.35 µM (active),2.35 µM (active),2.64 µM (active),4.69 µM (active),0.166 µM (active),0.0526 µM (active),0.166 µM (active),6.31 µM (active),3.98 µM (active),
CCCCCCCCCCCCCC(=O)N[C@H](CO)[C@H](O)c1ccc([N+](=O)[O-])cc1,26.3 µM (active),23.5 µM (active),2.35 µM (active),2.64 µM (active),1.66 µM (active),3.72 µM (active),2.64 µM (active),2.35 µM (active),1.32 µM (active),0.743 µM (active),1.32 µM (active),,inactive,0.392% (inactive)
O=C1c2c(O)cc(O)cc2OC(c2ccc(O)c(O)c2)C1O (centres undefined),inactive,inactive,inactive,inactive,inactive,inactive,inactive,inactive,inactive,inactive,inactive,,inactive,-4.92% (inactive)
C=CC(=O)Nc1cc2c(Nc3ccc(F)c(Cl)c3)ncnc2cc1C#CC(C)(C)N1CCN(C)CC1,0.59 µM (active),0.517 µM (active),9.35 µM (active),5.26 µM (active),5.26 µM (active),5.26 µM (active),5.26 µM (active),5.9 µM (active),2.96 µM (active),2.96 µM (active),3.32 µM (active),3.16 µM (active),3.16 µM (active),
CN1CC[C@@H](c2c(O)cc(O)c3c(=O)cc(-c4ccccc4Cl)oc23)[C@@H](O)C1,0.525 µM (active),0.296 µM (active),0.469 µM (active),0.418 µM (active),0.264 µM (active),0.743 µM (active),0.59 µM (active),0.662 µM (active),0.372 µM (active),0.418 µM (active),0.469 µM (active),2.24 µM (active),1.26 µM (active),
